KinaseGlo FLuc – Kinase-Glo luciferase inhibition (counter-screen); Potency, µM (doses to about 38.3 µM), inactives show at the highest dose activity change, negative = inhibition, hits mostly inhibitors; Q27757; 200,000 compounds, 0.28% hits; Kinase-Glo luciferase, ATP luminescence, 8 min; note: % is set by controls: 0 for no effect and ±100 for the full control effect; nearly all actives have a fitted effect of over 60% in size
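Light output from Kinase-Glo luciferase with luciferin and 10 uM ATP in 50 mM imidazole pH 7.2, KCl, MgCl2, Tween 20, BSA; compound pin-delivered, 8-min ambient incubation, then luminescence read.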
Rab9 prom act – activators of Rab9 promoter. Huh7 Rab9 promoter-luciferase reporter, luminescence, 24 h. Potency, µM (series often up to 9.22 µM), without a hit: at the top dose activation, negative = inhibition, usual class: activators. 320,000 compounds, 2.8% hits; note: % of control where 0% means no effect; nearly all actives have a fitted effect of over 60% in size
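Luminescence read-out: Huh7 cells stably expressing Rab9-luciferase, treated 24 h with compound at 37 °C, then lysed with luciferase reagent for 10 min at ambient before reading.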
NPC1 prom act – activators of NPC1 promoter. Huh7 NPC1 promoter luciferase reporter, 24 h. Potency, µM (top dose mostly 9.22 µM), inactives show at the top dose activation, hits mostly activators. 320,000 compounds, 2.4% hits. AID 485313; note: % of control where 0% means no effect; nearly all actives have a fitted effect of over 60% in size
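Luminescence from an NPC1 promoter-driven luciferase reporter in stably transfected Huh7 cells was measured after 24 h compound treatment at 37 °C, followed by 10 min ambient incubation with luciferase detection reagent.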
FLuc modulator – firefly luciferase modulation, counter-screen for miR-21 project | P08659 | purified FLuc, Km substrates, luminescence inhibition | Potency, µM (series often up to 57.5 µM), without a hit: at the top dose activity change, negative = inhibition, most hits filed as inhibitors | 360,000 compounds, 6.9% hits | AID 588342;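 note: plate controls were vehicle for no effect and reference inhibitor for full effect; nearly all actives have a fitted effect of over 55% in size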
Target sequence (P08659 whole entry, looked up): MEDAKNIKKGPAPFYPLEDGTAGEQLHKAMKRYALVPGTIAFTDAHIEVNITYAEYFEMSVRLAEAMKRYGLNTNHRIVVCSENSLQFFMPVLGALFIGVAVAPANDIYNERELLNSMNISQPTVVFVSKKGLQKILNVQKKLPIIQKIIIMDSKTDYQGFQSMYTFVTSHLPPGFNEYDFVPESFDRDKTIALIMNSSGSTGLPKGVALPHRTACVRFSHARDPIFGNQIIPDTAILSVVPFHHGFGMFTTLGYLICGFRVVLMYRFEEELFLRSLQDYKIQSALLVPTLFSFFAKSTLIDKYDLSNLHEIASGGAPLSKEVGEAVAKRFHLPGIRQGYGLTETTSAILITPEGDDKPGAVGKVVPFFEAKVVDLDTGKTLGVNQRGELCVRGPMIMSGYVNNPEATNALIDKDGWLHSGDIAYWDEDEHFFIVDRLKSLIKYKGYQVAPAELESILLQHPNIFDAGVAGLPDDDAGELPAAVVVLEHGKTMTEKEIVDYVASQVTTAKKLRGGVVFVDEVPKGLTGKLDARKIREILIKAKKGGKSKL
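Biochemical qHTS of compounds, final roughly 60 µM downward over six points, against 10 nM purified firefly luciferase using Km concentrations of substrates (10 uM D-luciferin, 10 uM ATP) in Tris acetate pH 7.5 buffer; luminescence output.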
ELG1 genotoxic – genotoxicity induction in ELG1-luciferase HEK293T cells; Potency, µM (titrated, usually from 46 µM), inactives show top-dose activity change, positive = activation, usual class: activators; 330,000 compounds, 1.3% hits; HEK293T ELG1-luciferase reporter, luminescence, 16 h; AID 504466; note: % of control where 0% means no effect; nearly all actives have a fitted effect of over 60% in size
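16 hr compound incubation (37 °C, 5% CO2) of HEK293T cells carrying luciferase-tagged ELG1; luciferase then measured by ONE-Glo luminescence after 30 min at RT.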
SMN2 splice up – SMN2 splice variant enhancement; HEK293 SMN2-luciferase splicing reporter, luminescence, 30-36 h; Potency, µM (series often up to 46.1 µM), without a hit: top-dose activity change, positive = activation, most hits filed as activators; 210,000 compounds, 2.8% hits; note: % of control where 0% means no effect; nearly all actives have a fitted effect of over 55% in size
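HEK293 cells carry an SMN2 […]–luciferase reporter in which exon 7 inclusion puts luciferase in frame. Cells were plated 10-12 h before compound addition, then incubated 30-36 h at 37C. ONE-Glo luminescence was read; sodium butyrate at 4.5 mM final served as control.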
Numbers without * were called inactive; u = inconclusive; x = not tested or not shown; [ ] = remark or other dose. An excerpt weighted towards active compounds, which were near 7.4% of everything screened. Calls come from the whole dose curve; as a rule, active = well fitted curve in the direction sought with a large enough effect; inconclusive = small, poorly fitted or top-dose-only effect, or another doubt; inactive = no such curve, though single readings can be large; an effect the other way counts as inactive or inconclusive. Potency is the fitted concentration of half-maximal effect.

SMILES | KinaseGlo FLuc | Rab9 prom act | NPC1 prom act | FLuc modulator | ELG1 genotoxic | SMN2 splice up
C/C(=N\NC(=O)C1CC1)c1ccc2c(c1)OCCO2 | 1.0% | -32.3% | 9.0% | -12.2% | 15.2% | 53.7%
O=C(NNS(=O)(=O)c1cccc(Cl)c1)c1cc(-c2ccc(F)cc2)nc2ccccc12 | -2.3% | -5.5% | -2.2% | 19µM* | -3.0% | 0.1%
CCc1ccc(NC(=O)Cn2c(=O)n(CCCCC(=O)NCCc3ccc(Cl)cc3)c(=O)c3ccccc32)cc1 | x | x | x | 0.2% | x | 8.0%
COc1ccc2nc3oc(C(=O)N4CC(C)CC(C)C4)cc3cc2c1 (configuration not stated) | x | 12.0% | -1.4% | 21.3µM* | 2.8% | x
COc1ccc2nc(NCc3ccccc3)[nH]c2c1 | -1.2% | u | 17.0% | 15.1µM* | u | 12.6µM*
CCc1ccc(Nc2nnc(SCC(=O)Nc3cccnc3Cl)s2)cc1 | x | 4.0% | -2.7% | 1.35µM* | 5.9% | x
CCC1(c2ccc(Cl)cc2)NC(=S)N(c2ccc(C)cc2)N1 (configuration not stated) | 1.9% | 18.8% | 7.1% | 16.9µM* | u | -54.7%
Cn1c(=O)c2c(c3ccccc31)OC(=O)CC2c1cccc(F)c1 (configuration not stated) | x | x | x | u | x | -0.1%
CCOc1cc(C(=O)Nc2ccc(-c3nc4ccccc4s3)cc2Cl)cc(OCC)c1OCC | x | x | x | 13.5µM* | x | x
COCCN(C(=O)c1ccccc1OC)c1nnc(C)s1 | 0.0% | -4.3% | -1.5% | -1.2% | -0.7% | -10.0%
CC(C)Oc1ccc(CNC(=O)C2CCCN(S(=O)(=O)c3ccc4c(ccn4C)c3)C2)cc1 (configuration not stated) | x | x | x | -3.9% | x | x
Cc1ccc(NC(=S)c2nc3ccccc3[nH]2)c(C)c1 | -13.8% | 3.55µM* | 3.55µM* | 1.69µM* | u | 5.62µM*
Cc1ccc(NS(=O)(=O)c2ccc3nc(-c4ccccc4)[nH]c3c2)c(Cl)c1 | x | x | x | u | x | -8.8%
CCCc1ccc(OCc2ccc(C(=O)N3CCCC3)o2)cc1 | x | 24.9% | 16.4% | u | 5.3% | x
COc1cc2c(cc1OC)C(C(C(=O)N(CCc1ccc(OC)c(OC)c1OC)CCc1ccc(OC)c(OC)c1OC)c1ccccc1)=NCC2 (configuration not stated) | 2.6%[39.9 µM] | x | x | x | x | x
O=C(NCc1ccc2c(c1)OCO2)c1cccc(Cl)c1 | 0.0% | 20.1% | 3.8% | -2.1% | 3.3% | 6.3%
O=C(N/N=C\c1ccco1)Nc1cccc(Cl)c1 | -0.2% | 2.51µM* | 3.16µM* | 19µM* | u | 10µM*
Cc1ccc(C)c(CSC2=NC(C)(C)Nc3ccccc32)c1 | x | x | x | -11.5% | x | x
CC(=O)COc1ccc2c(C)c(C)c(=O)oc2c1 | -3.4% | u | 6.1% | 0.5% | u | -7.1%
Cc1ccc(OCCn2nnc3sc4c(c3c2=O)CCC(C)C4)cc1 (configuration not stated) | x | x | x | -13.5% | x | 7.2%
CCN(CC)c1ccc(NC(=O)c2sc3ccccc3c2Cl)cc1 | x | x | x | u | x | -7.5%
COc1ccccc1OCCCCn1c(-c2ccc(Cl)cc2)nc2ccccc2c1=O | x | x | x | 1.2% | x | -19.5%
O=C(/C=C\Nc1ccccn1)c1ccccc1 | u | 0.355µM* | 0.631µM* | 0.675µM* | 0.517µM* | 2µM*
Nn1c(SCc2ccccc2F)nnc1-c1ccccn1 | x | 1.41µM* | 3.98µM* | 15.1µM* | 18.3µM* | x
CCOC(=O)c1c(C)[nH]c(C)c1S(=O)(=O)N(C)CC(=O)Nc1ccc(OC)cc1 | x | x | x | 3.9% | x | x
SMILES | KinaseGlo FLuc | Rab9 prom act | NPC1 prom act | FLuc modulator | ELG1 genotoxic | SMN2 splice up
CCCn1c(=O)c2sccc2n2c(CCCC(=O)N3CCN(c4ccc(OC)cc4)CC3)nnc12 | x | x | x | -5.1% | x | x
COc1cccc(-c2noc(-c3ccoc3C)n2)c1 | x | 2.51µM* | u | 6.75µM* | u | x
COc1ccc(N=Nc2[nH]c3ccc(C)cc3c2O)cc1 | -2.8% | 24.2% | 7.2% | -11.2% | 13.1% | 0.0%[1.84 µM]
Cc1ccc(OCc2nc(-c3ccc(C(=O)NCCc4ccc(Cl)cc4)cc3)oc2C)cc1 | x | x | x | -0.4% | x | x
COc1cccc(C(=O)Nc2cccc3cccnc23)c1OC | x | 0.9% | 10.4% | 23.9µM* | 9.0% | x
Cc1ccc(C(=O)Nc2nccc(-c3cccs3)n2)cc1 | -6.4% | 16.8% | 29.3% | 13.5µM* | 3.2% | 14.3%
CC(C)c1ccc(/C(C(=O)O)=C(\O)C(=O)O)cc1 | -4.0%[7.66 µM] | x | x | x | x | -10.1%[9.22 µM]
Cc1cc2c(cc1Cl)C(c1ccc3c(c1)OCO3)CC(=O)O2 (configuration not stated) | 1.0%[39.9 µM] | x | x | x | x | x
CCc1ccc(S(=O)(=O)c2nnn3c2nc(N(CC)Cc2ccccc2)c2cc(Cl)ccc23)cc1 | x | x | x | -6.0% | x | -2.4%
Cc1csc2nc(CSc3ccc(Cl)cc3)cn12 | -10.8% | 2.51µM* | 2.51µM* | 5.36µM* | u | 5.01µM*
COc1ccc(C2=N[C@H](c3ccccc3)CO2)cc1 | -14.7%[39.9 µM] | x | x | x | x | x
O=C(OCC1CCCO1)c1ccc2c(c1)N(Cc1ccccc1F)C(=O)c1ccccc1S2(=O)=O (configuration not stated) | x | x | x | -7.4% | x | x
Cc1ccccc1C(=O)NCCOc1ccccc1Cl | x | 0.562µM* | 0.631µM* | 8.49µM* | 5.8µM* | x
c1ccc2[nH]c(NCc3ccc4c(c3)OCO4)nc2c1 | -3.2% | u | u | 3.38µM* | u | x
Cc1cc2nc(-c3ccc(SCC(=O)N4CCN(C(=O)c5ccco5)CC4)nc3)[nH]c2cc1C | u | 3.55µM* | 3.55µM* | 0.477µM* | -5.3% | 7.94µM*
CCOC(=O)c1nn(-c2ccc(Cl)cc2)cc1O | x | u | u | 10.7µM* | u | x
COc1ccc2nc(NCCO)[nH]c2c1 | -2.1% | -1.1% | 0.1% | 5.1% | -0.3% | 7.1%
COc1cccc(C2C(C(=O)Nc3ccccc3OC)=C(C)Nc3nc4ccccc4n32)c1 (configuration not stated) | x | x | x | -2.5% | x | 22.6%
Cc1ccccc1-c1nc2cc(N)ccc2o1 | -10.5% | 0.355µM* | 0.891µM* | 2.39µM* | u | 6.31µM*
O=C(c1ccc(COc2ccc(Br)cc2)o1)N1N=C(C(F)F)CC1(O)C(F)F (configuration not stated) | -0.2% | -1.9% | 7.4% | -8.5% | -6.6% | -45.8%
CCOc1ccccc1CNCc1c(C(=O)O)c(C)n(Cc2ccc(Cl)cc2)c1C | x | x | x | 1.7% | x | 1.1%
CCc1ccccc1NC(=O)N1CCOc2ccccc21 | x | x | x | -9.4% | x | x
O=c1c2ccccc2nnn1CSc1ccc2c(c1)OCCO2 | -5.7% | 1.78µM* | 1.58µM* | 9.53µM* | 17.9% | 7.08µM*
CCCC(=O)N1CCN(c2nc3ccc(Cl)cc3s2)CC1 | x | u | u | 12µM* | u | x

Bioassay records: PubChem, National Center for Advancing Translational Sciences (NCATS)
